From PubChem BioAssay (EPA / NIEHS) come the findings set out here.

Records with an inconclusive call do not appear. Calls of active or inactive are those of the source. Rule for the calls: active = hit-call score of the fitted dose curve at least 0.9, where 1 is the maximum; inconclusive = response in the unintended direction; inactive = score below 0.9.

Chain of Cytochrome P450 2C19 (Homo sapiens) (P33261 whole entry, looked up): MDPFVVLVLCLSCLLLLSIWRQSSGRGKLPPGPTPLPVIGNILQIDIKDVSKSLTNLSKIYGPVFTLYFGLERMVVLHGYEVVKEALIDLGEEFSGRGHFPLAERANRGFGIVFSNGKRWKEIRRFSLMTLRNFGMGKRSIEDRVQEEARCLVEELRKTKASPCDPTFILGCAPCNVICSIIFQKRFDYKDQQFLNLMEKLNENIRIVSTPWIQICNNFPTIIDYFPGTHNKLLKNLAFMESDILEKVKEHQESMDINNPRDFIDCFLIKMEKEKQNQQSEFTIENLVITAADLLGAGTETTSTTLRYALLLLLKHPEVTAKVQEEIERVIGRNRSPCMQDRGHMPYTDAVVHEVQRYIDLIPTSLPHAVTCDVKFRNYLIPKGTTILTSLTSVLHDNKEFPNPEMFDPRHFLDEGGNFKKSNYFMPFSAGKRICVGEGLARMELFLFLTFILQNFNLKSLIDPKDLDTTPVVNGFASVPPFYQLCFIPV

Read-out in this assay: Cytochrome P450 2C19 (Homo sapiens) (UniProt P33261)
The assay is described as follows: CLD_CYP2C19_24hr: CellzDirect (CLD) Gene Expression Assay for xenobiotic metabolism (CYP2C19) at 24 hours (AID 2283687).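 Note: activity means mRNA induction above DMSO vehicle baseline.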 The procedure:
CLD_24hr is a cell-based, multiplexed-readout assay that uses hepatocyte, a human liver primary cell, with measurements taken at 24 hours after chemical dosing in a 96-well plate.CLD_CYP2C19_24hr is one of 16 assay component(s) measured or calculated from the CLD_24hr assay. It is designed to make measurements of mRNA induction, a form of inducible reporter, as detected with chemiluminescence signals by Quantitative Nuclease Protection Assay (qNPA) technology.Data from the assay component CLD_CYP2C19_24hr was analyzed at the endpoint, CLD_CYP2C19_24hr, in the positive analysis fitting direction relative to DMSO as the negative control and baseline of activity. Using a type of inducible reporter, gain-of-signal activity can be used to understand changes in the reporter gene as they relate to the gene CYP2C19. Furthermore, this assay endpoint can be referred to as a primary readout. To generalize the intended target to other relatable targets, this assay endpoint is annotated to the cyp intended target family, where subfamily is xenobiotic metabolism.
Human hepatocyte cultures were treated daily for two consecutive days with fresh dosing solutions containing appropriate concentrations of the 320 ToxCast chemicals (chemical identities were blinded to CellzDirect and other ToxCast collaborators), vehicle control (0.2% DMSO), and positive control inducers as summarized in Table 1. Due to the large number of treatment groups and chemicals examined, the ToxCast chemicals were divided into two groups (spanning two independent cultures of hepatocytes from separate donor preparations (Hu778: ToxCast plates 1 and 2; Hu776: ToxCast plates 3 and 4). Each preparation of human hepatocyte cultures was treated with respective vehicle control, medium only control, set of six positive controls/reference chemicals for the five hepatic receptor pathways, and a subset of eight of the ToxCast chemicals (indoxacarb, pyrithiobac-sodium, norflurazon, cyhalofop-butyl, methomyl, thiram, acetochlor, and propiconazole). These replicate data, coupled with internal replicates designed within the blinded ToxCast chemical library, provided additional data to evaluate interindividual differences between hepatocyte preparations and their potential impact on chemical profiles.Cell morphology and integrity were evaluated using phase-contrast microscopy as an indicator of hepatocyte cell health (Tyson & Green, 1987). Cultures for each treatment group (i.e., media, vehicle [0.2% DMSO], positive control inducers [multiple concentrations], and the ToxCast chemicals [multiple concentrations]) were observed and cell morphology was assessed relative to vehicle control cultures at each harvest time point (0, 6, 24, or 48 h). […] Images were evaluated at the conclusion of the study to assess changes in cell integrity and account for the effects of chemical exposure on uncharacteristic changes in concentration-dependent gene expression profiles. The results from these determinations of apparent cytotoxicity were annotated (yes/no) alongside the corresponding qNPA data for reference.At the conclusion of each treatment period, hepatocyte cultures (96-well) were washed with 1 volume of HBSS, lysed by addition of 25 ul ArrayPlate lysis buffer (HTG, Tucson, AZ), and 70 ul/well of Denaturation Oil, denatured by incubation at 95C for 10 min, and frozen at approximately -70C until analysis by nuclease protection assay (qNPA) (Roberts et al., 2007). For qNPA analysis, cell lysates were thawed at 50C for approximately 30 min, qNPA probes were added, and samples were incubated at 95C for 10 min to begin the detection process by denaturing the target RNA, dissociating the duplexes and secondary structure hybridization. At the conclusion of the hybridization period, S1 nuclease reagent was added to each sample to digest all nonprotected nucleotides at 50C for 60-90 min. […]
In the case of `CCCCNC(=O)OCC#CI`, the molecule was classed as inactive. Turning to `O=C(O)c1nc(Cl)ccc1Cl`, the call was inactive.

As for `CCNc1nc(Cl)nc(NC(C)C)n1`, the call was inactive.

Take `COC(=O)C(C)Oc1ccc(Oc2ccc(Cl)cc2Cl)cc1` (centres undefined): the molecule was classed as inactive. The value for `O=C(O)COc1nc(Cl)c(Cl)cc1Cl` was “inactive”; that for `CO/C=C(/C(=O)OC)c1ccccc1Oc1cc(Oc2ccccc2C#N)ncn1` was “inactive”. For the molecule `CC(C)C1(C)N=C(c2nc3ccccc3cc2C(=O)O)NC1=O` (centres undefined), the outcome was inactive. As to `CCCCNC(=O)n1c(NC(=O)OC)nc2ccccc21`, the result was inactive.

For the molecule `Cc1cc(Cl)ccc1OCC(=O)O`, the call was inactive. In the case of `CC(Oc1ccc(Cl)cc1Cl)C(=O)O` (centres undefined) it was “inactive”. For `N#CC(CCc1ccc(Cl)cc1)(Cn1cncn1)c1ccccc1` (centres undefined), the molecule was called inactive. In the case of `COC(=O)c1ccccc1C(=O)OC` it was “inactive”; in that of `COc1nc(C)nc(NC(=O)NS(=O)(=O)c2ccccc2CCC(F)(F)F)n1`, “inactive”; in that of `CC(C)(C)c1ccc(CSc2cnn(C(C)(C)C)c(=O)c2Cl)cc1`, “inactive”. In the case of `CC1COC(Cn2cncn2)(c2ccc(Oc3ccc(Cl)cc3)cc2Cl)O1` (centres undefined) it was “inactive”. Consider `COc1cnc(OC)n2nc(NS(=O)(=O)c3c(OCC(F)F)cccc3C(F)(F)F)nc12`, for which the call was inactive. The value for `COP(N)(=O)SC` (centres undefined) was “inactive”; that for `CCOC(=O)C(Cl)Cc1cc(-n2nc(C)n(C(F)F)c2=O)c(F)cc1Cl` (centres undefined) was “inactive”; that for `CCCCC(CC)COC(=O)c1ccccc1C(=O)OCC(CC)CCCC` (centres undefined) was “inactive”. The value for `CCOC(=O)CC(SP(=S)(OC)OC)C(=O)OCC` (centres undefined) was “inactive”; that for `CCON=C(CC)C1=C(O)CC(c2c(C)cc(C)cc2C)CC1=O` (centres undefined) was “inactive”. For `COP(=S)(OC)Oc1nc(Cl)c(Cl)cc1Cl`, the outcome was inactive. The value for `Oc1ccccc1-c1ccccc1` was “inactive”. Regarding `COc1nc(NC(C)C)nc(NC(C)C)n1`, the call was inactive. The value for `COc1nc(C)nc(NC(=O)NS(=O)(=O)c2ccccc2Cl)n1` was “inactive”; that for `COC(=O)N(OC)c1ccccc1COc1ccn(-c2ccc(Cl)cc2)n1` was “inactive”. The value for `CNC(=O)ON=CC(C)(C)SC` was “inactive”. In the case of `C=CC1(C)OC(=O)N(c2cc(Cl)cc(Cl)c2)C1=O` (centres undefined) it was “inactive”. With `CS/C(C)=N/OC(=O)N(C)SN(C)C(=O)O/N=C(\C)SC`, the molecule was classed as inactive.
